Test results reported in PubChem BioAssay (NCI).
About 83,000 compounds went through this panel and 20% of them were active in at least one assay; those are over-represented in the sample as a whole.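 In brief: 96-well plates, 48 h treatment, single concentration, percent growth endpoint.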 Unmarked numbers belong to inactive results. Activity calls are given as the source filed them. Rule for the calls: active = growth percent below 10; inactive = the rest.

How the values were obtained:
Experiment in all cases: NCI-60 one-dose screen, 48 h (100 = growth as untreated, 0 = no growth, -100 = all killed)
Conditions in all cases: 10 µM unless noted
HCT-15 colon = system: HCT-15 colon
HT29 colon = system: HT29 colon
SNB-75 CNS = system: SNB-75 CNS
U251 CNS = system: U251 CNS
PC-3 prostate = system: PC-3 prostate
SK-MEL-5 melanoma = system: SK-MEL-5 melanoma
UACC-62 melanoma = system: UACC-62 melanoma
LOX IMVI melanoma = system: LOX IMVI melanoma
SK-MEL-28 melanoma = system: SK-MEL-28 melanoma
SNB-19 CNS = system: SNB-19 CNS

Row | SMILES | growth (HCT-15 colon) | growth (HT29 colon) | growth (SNB-75 CNS) | growth (U251 CNS) | growth (PC-3 prostate) | growth (SK-MEL-5 melanoma) | growth (UACC-62 melanoma) | growth (LOX IMVI melanoma) | growth (SK-MEL-28 melanoma) | growth (SNB-19 CNS)
1 | CC/C(=C(\c1ccccc1)c1ccc(OCCNC)cc1)c1ccccc1 | -94.3% (active) | -89.8% (active) | -81.7% (active) | -80.3% (active) | -67.6% (active) | -99.8% (active) | -99.1% (active) | -100% (active) | -98.5% (active) | 
2 | Cc1cc2cc3cc(C)c(N(C)C)cc3nc2cc1N(C)C | 71.6% | 15.9% | 26.6% | 15.4% | 4.41% (active) | 28.5% | 58.5% | 24% | 40.6% | 
3 | CS(=O)(=O)c1ccc(-c2cnc3ccc(-c4cccc(S(C)(=O)=O)c4)nn23)cc1 | 28.2% | 33.7% | 12.4% | 46.3% | 37.6% | 38.3% | 28.8% | 12.3% | 52.5% | 
4 | COC(=S)SCN(CSC(=S)OC)c1ccc(Cl)cc1 | 86.3% | 102% | 58.9% | 90.9% | 99.3% | 83.6% | 58% | 73.4% | 102% | 
5 | O=c1cc(-c2ccccc2)[nH]c2ccccc12 | 17.5% | 15.3% | 30% | 27.2% | 27.1% | 29.4% | 64.5% | 57.7% | 62.4% | 
6 | CN1CCCCC1CCN1c2ccccc2Sc2ccc(Cl)cc21 (stereo not given) | 49.3% | 31.4% | 7.16% (active) |  |  | 55.7% | 77.9% | 68.1% | 75% | 97%
7 | Cn1c2ccccc2c2c3c(c4c5ccccc5n(CCCCCC#N)c4c21)C(=O)N(O)C3=O | 13.9% | 4.37% (active) | 17.2% | 12.8% | 24.3% | -80.3% (active) | -18.5% (active) | -66.7% (active) | 6.74% (active) | 
8 | CNC(=O)c1cc(Oc2ccc3nc(NC(=O)Nc4ccc(N5CCC(N(C)C)CC5)cc4)sc3c2)ccn1 | 74.8% | 20.1% | 86.4% | 57.6% | 95.1% | 86.1% | 99.2% | 69.9% | 87.7% | 
9 | Cc1cc2cc3cc(C)c(N(C)C)cc3[n+](C)c2cc1N(C)C | 65.6% | 16.6% | 35.4% | 12.3% | 4.2% (active) | 42.1% | 56% | 25.9% | 39.6% | 
10 | CCN(CC)CC(O)c1cc(-c2ccc(Cl)cc2)nc2c(C)c(Cl)ccc12 (stereo not given) | -86.9% (active) | -100% (active) | -39.7% (active) | -93.5% (active) | -68.4% (active) | -96.6% (active) | -92.3% (active) | -94.7% (active) | -85.5% (active) | 
11 | C#Cc1nc2ccccc2c(=O)[nH]1 | -47% (active) | -55.2% (active) | -56.1% (active) |  |  | -34.6% (active) |  | -69.4% (active) | -64.8% (active) | 69.2%
12 | O=C(O)c1ccc2c(c1Sc1ccccc1)C(=O)c1ccccc1C2=O | 109% | 96% | 78.1% | 103% | 88.3% | 93.6% | 87.5% | 89.5% | 139% | 
13 | O=C1Nc2ccccc2C12CC(c1ccccc1)=NN2 (stereo not given) | 33% | 8.14% (active) | 38.4% |  | 48.2% |  | 46.7% | 48.4% | 56.8% | 68.7%
14 | O=C(Cn1cc(CN2C(=O)c3ccccc3S2(=O)=O)nn1)Nc1ccc([N+](=O)[O-])cc1Cl | 102% | 108% | 97.4% |  |  | 99.7% | 81.8% | 92.1% | 97% | 98.2%
15 | CN(C)C(=O)c1cc2cnc(Nc3ccc(-c4csc5c(=O)cc(N6CCNCC6)oc45)cc3)nc2n1C1CCCC1 | 19.9% | -15.1% (active) | 20.5% |  |  | 28.5% | 24.6% | -62.9% (active) | 40.7% | 24.9%
16 | COc1ccc2nc(NC(=O)c3cccnc3Nc3cc(OC)c(OC)c(OC)c3)sc2c1 | 56.3% | 11.9% | 14.1% |  |  | 15.5% | 57.2% | 37.1% | 24.1% | 26.4%
17 | O=C1C(=O)N(CCCCn2cc(CO)nn2)c2ccccc21 | 102% | 103% | 72.3% |  |  | 101% | 99.3% | 92.1% | 109% | 99.5%
18 | CSc1nc(NCCCNc2ccnc3cc(Cl)ccc23)cc(-c2ccccc2)n1 | 46.2% | 9.09% (active) | 56.9% |  | 59.9% |  | 91% | 31.2% | -52.2% (active) | 91.9%
19 | c1ccc(Sc2ncnc3ccccc23)cc1 | 75.2% | 88.2% | 73.2% | 87.2% | 83.5% | 66.1% | 66.2% | 67.5% | 85.5% | 
20 | CN1/C(=C\C=C\C2=[N+](C)c3ccccc3C2(C)C)C(C)(C)c2ccccc21 | 8.08% (active) | -33.9% (active) | -5.88% (active) | 9.16% (active) | 2.66% (active) | -98.5% (active) | -77.3% (active) | 0.458% (active) | -25.4% (active) | 
21 | COc1ccc(-c2cc(-c3cccnc3)nc3sc4c(=O)n(-c5ccc(C)cc5)nnc4c23)cc1OC | 103% | 105% | 85.8% | 104% | 95.8% | 97.4% | 98.7% | 97.2% | 99.9% | 
22 | CCOC(=O)c1nc(Nc2cc(C)[nH]n2)c2ccccc2n1 | 73.4% | 103% | 16.9% |  |  | 105% | 91.1% | 97.2% | 93.2% | 115%
23 | COCCOc1ccc(-c2nc3ccc(-c4nc5ccc(N6CCN(C)CC6)cc5[nH]4)cc3[nH]2)cc1 | 85.9% | 4.98% (active) | -21.2% (active) |  | 22.5% |  | -39.9% (active) | -72.5% (active) | -39.2% (active) | 7.61% (active)
24 | COC1/C=C\OC2(C)Oc3c(C)c(O)c4c(O)c(c(CN(C)CCO)c(O)c4c3C2=O)NC(=O)/C(C)=C\C=C/C(C)C(O)C(C)C(O)C(C)C(OC(C)=O)C1C (stereo not given) | 104% | 140% | 83.2% | 109% | 97.2% | 108% | 97.6% | 94.9% | 124% | 
25 | CCCCCCCCCCCCS(=O)CC(C)O (stereo not given) | 104% | 110% | 78.3% |  |  | 103% | 92.6% | 111% | 102% | 98.6%
26 | CC(C)n1cc2c(N)ncnc2n1 | 106% | 101% | 81.6% | 106% | 106% | 108% | 92.9% | 108% | 152% | 
27 | CN1CCN(Cc2ccc(NC(=O)c3[nH]ncc3Nc3ncnc4[nH]ccc34)cc2)CC1 | 15.6% | 1.32% (active) | -39.1% (active) | 7.23% (active) | 5.02% (active) | -25.4% (active) | 6.54% (active) | -67% (active) | 2.8% (active) | 
28 | COCCCN=C(N)c1ccc(NC(=O)c2ccc(C(=O)Nc3ccc(C(N)=NCCCOC)cc3)cc2)cc1 | 118% | 110% | 86.4% | 99.1% | 125% | 78.3% | 91% | 120% | 226% | 
